# Compound activity as filed in PubChem.
# Hits are enriched below; roughly 7.5% of the tested compounds scored in any of these assays.
# NPC1 prom act – qHTS Assay for NPC1 Promoter Activators | Huh7 NPC1 promoter luciferase reporter, 24 h | Potency, µM (doses to about 9.22 µM), inactives show at the top dose activation, most hits filed as activators | 2.4% of 320,000 active | AID 485313, 2010; also: % of control where 0% means no effect; nearly all actives have a fitted effect of over 60% in size
#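 NPC1 promoter–luciferase Huh7 cells; 24 h compound; luminescence.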
# ELG1 genotox – qHTS screen for small molecules that induce genotoxicity in human embryonic kidney (HEK293T) cells expressing luciferase-tagged ELG1 | HEK293T ELG1-luciferase reporter, luminescence, 16 h | Potency, µM (highest dose often 46 µM), without a hit: top-dose activity change, positive = activation, actives largely listed as activators | 1.3% of 330,000 active; also: % of control where 0% means no effect; nearly all actives have a fitted effect of over 60% in size
#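 Genotoxicity was scored as increased ELG1-luciferase reporter signal, measured by ONE-Glo luminescence (30 min, room temperature). Compound or vehicle exposure of the HEK293T reporter cells lasted 16 hr at 37°C.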
# Rab9 prom act – qHTS Assay for Rab9 Promoter Activators; Huh7 Rab9 promoter-luciferase reporter, luminescence, 24 h; Potency, µM (titrated, usually from 9.22 µM), for the others: at the top dose activation, negative = inhibition, usual class: activators; 2.8% of 320,000 active; AID 485297, 2010; also: % of control where 0% means no effect; nearly all actives have a fitted effect of over 60% in size
#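 Huh7 reporter line, Rab9 promoter upstream of luciferase. Compound exposure 24 h at 37 °C in reduced-serum medium with 10% FBS. Read-out: luminescence.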
# FLuc modulator – qHTS profiling assay for firefly luciferase inhibitor/activator using purifed enzyme and Km concentrations of substrates (counterscreen for miR-21 project); Luciferin 4-monooxygenase (Photinus pyralis), P08659; purified FLuc, Km substrates, luminescence inhibition; Potency, µM (doses to about 57.5 µM), inactives show at the top dose activity change, negative = inhibition, usual class: inhibitors; 6.9% of 360,000 active; AID 588342, 2011;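 also: plate controls were vehicle for no effect and reference inhibitor for full effect; nearly all actives have a fitted effect of over 55% in size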
# Target sequence (P08659 whole entry, looked up): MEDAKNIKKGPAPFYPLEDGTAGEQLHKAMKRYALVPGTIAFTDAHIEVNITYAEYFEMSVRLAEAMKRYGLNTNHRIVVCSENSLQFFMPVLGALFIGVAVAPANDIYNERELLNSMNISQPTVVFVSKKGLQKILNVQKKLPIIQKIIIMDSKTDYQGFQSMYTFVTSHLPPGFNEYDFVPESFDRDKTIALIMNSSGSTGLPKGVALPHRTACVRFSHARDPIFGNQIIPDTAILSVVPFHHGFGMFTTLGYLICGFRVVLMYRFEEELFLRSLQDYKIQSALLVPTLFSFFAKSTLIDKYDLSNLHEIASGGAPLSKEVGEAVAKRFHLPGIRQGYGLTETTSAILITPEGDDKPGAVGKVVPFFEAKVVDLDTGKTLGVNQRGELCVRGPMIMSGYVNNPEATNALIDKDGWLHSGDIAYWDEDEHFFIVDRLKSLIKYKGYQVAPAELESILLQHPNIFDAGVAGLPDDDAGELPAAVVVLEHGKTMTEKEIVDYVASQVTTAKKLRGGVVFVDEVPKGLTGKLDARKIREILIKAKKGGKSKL
#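 Purified P. pyralis luciferase (10nM final) with 10uM D-luciferin and 10uM ATP (Km levels) in 50mM Tris acetate pH 7.5, 10mM Mg acetate, 0.01% Tween-20, 0.05% BSA; qHTS 6-point titration, ~60 µM downward; luminescence read.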
# SMN2 splice enh – qHTS Assay for Enhancers of SMN2 Splice Variant Expression. Potency, µM (titrated, usually from 46.1 µM), without a hit: at the highest dose activity change, positive = activation, most hits filed as activators. 2.8% of 210,000 active. HEK293 SMN2-luciferase splicing reporter, luminescence, 30-36 h. AID 1458, 2008; also: % of control where 0% means no effect; nearly all actives have a fitted effect of over 55% in size
#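 qHTS luciferase splicing reporter: luminescence rises when SMN2 exon 7 is included in transfected HEK293 cells. Compound exposure lasted 30-36 h at 37C, with 4.5 mM final sodium butyrate as control, followed by a ONE-Glo read.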
# * = called active by the depositor; ? = inconclusive; / = no result given; [ ] = another dose, or the depositor's remark. Calls follow the shape of the dose curve; as a rule, active = well fitted curve in the direction sought with a large enough effect; inconclusive = small, poorly fitted or top-dose-only effect, or another doubt; inactive = no such curve, though single readings can be large; an effect the other way counts as inactive or inconclusive. Potency is read from the fitted curve at half-maximal effect.
SMILES,NPC1 prom act,ELG1 genotox,Rab9 prom act,FLuc modulator,SMN2 splice enh
COc1cc(-c2nc(-c3ccc(NC(=O)c4ccc5c(c4)OCO5)cc3)no2)cc(OC)c1OC,2%,13µM*,-1%,?,73%
Cc1nn(-c2ccccc2)c(C)c1/C=N/Nc1nc2ccccc2[nH]1,0.71µM*,5.2µM*,0.5µM*,0.85µM*,3.2µM*
Cc1ccccc1OCC(=O)NC1=NCCS1,1.8µM*,9.2µM*,2.8µM*,12µM*,13µM*
CCN1C(=O)N[C@@H](c2ccc(Br)cc2)C(C(C)=O)=C1C,/,/,/,/,-9%[9.22 µM]
COc1ccc(OC)c(C2CC(=O)N3CN(c4ccccc4)CSC3=C2C#N)c1 (configuration not stated),1%,2%,-4%,?,3%
CC(C)(C)NC(=O)CSc1ncccc1-c1nc2ccccc2[nH]1,3%,8%,-1%,24µM*,/
Cc1cc(C)c(-c2nc3ccccc3s2)[nH]1,4%,?,9%,4.8µM*,/
CCOc1ccc(-n2c(Cc3cc(=O)[nH]c(=O)[nH]3)nnc2SCC(=O)OC)cc1,-5%,-1%,-3%,7%,-2%
CCC(=O)Nc1nc(-c2ccccc2)ns1,4µM*,14%,2µM*,15µM*,11µM*
Cc1ccc(-n2ncc3c(N4CCC(C)CC4)ncnc32)cc1C,/,/,/,1.5µM*,/
Cc1cc(C)n2nc(SCc3nc4ccccc4[nH]3)nc2n1,5%,26%,-1%,-12%,-20%
CCOC(=O)Cc1csc(NC(=O)c2cccc([N+](=O)[O-])c2)n1,2%,-5%,1%,-17%,/
CCC(CC)C(=O)Nc1cc(-c2nc3cccnc3s2)ccc1C,/,/,/,12µM*,/
Cc1ccnc(NC(=O)Nc2cccc(F)c2)n1,2.2µM*,?,1.1µM*,7.6µM*,11µM*
Cn1c(=S)[nH]c2sc3c(c2c1=O)CCC(C(C)(C)C)C3 (configuration not stated),?,7%,?,4.3µM*,/
Oc1[nH]c2ccccc2c1N=Nc1nc2ccccc2s1,3.5µM*,0.46µM*,1.1µM*,1.3µM*,2.5µM*
CCOC(=O)Cc1cc(=O)n2[nH]c(-c3ccc(Cl)cc3)cc2n1,3%,4%,0%,13µM*,19%
O=C(O)c1ccc2oc(SCC(=O)N3CCCCC3)nc2c1,3.5µM*,?,2.5µM*,17µM*,13µM*
Cc1ccc(CNC(=O)CCC(=O)N2CC(C)Oc3ccccc32)cc1 (configuration not stated),3%,2%,5%,-4%,/
CC(=O)c1cccc(OC(=O)c2ccc3c(=O)n4c(nc3c2)CCC4)c1,2%,-2%,0%,-18%,/
COc1cccc(-n2nc(-c3ccnn3-c3ccccc3)c(=O)n(C)c2=O)c1,-4%,-2%,-7%,0%,-13%
CN1c2ccccc2Oc2nnc(N3CCN(Cc4ccccc4)CC3)cc21,23%,4%,?,19µM*,/
Cc1ccc(-c2nc(CN3CCN(C(=O)C4CCCO4)CC3)cs2)cc1 (configuration not stated),-2%,2%,-14%,3%,/
CCOc1ccc(CNc2cc(C)nc3nc(-c4cccc(C)c4)nn23)cc1OC,/,/,/,5.4µM*,/
COC(=O)c1sccc1NC(=O)Nc1cc(C)cc(C)c1,4%,?,-5%,7.6µM*,/
SMILES,NPC1 prom act,ELG1 genotox,Rab9 prom act,FLuc modulator,SMN2 splice enh
CCN=C1SC(CC(=O)NCc2ccccc2)C(=O)N1CC (configuration not stated),-9%,2%,-3%,0%,/
Cc1cc(NC(=O)C(=O)c2c(C)[nH]c3ccccc23)no1,-3%,?,-11%,5%,-22%
NCC(O)CC(=O)O (configuration not stated),/,/,/,/,-13%
Oc1ccc(O)c(Cc2nc3ccccc3s2)c1,-9%,-3%,-3%,?,0%
COc1ccc(CN(CC(=O)NCc2ccccc2)C(=O)CCC(=O)Nc2ccccn2)cc1,-2%,-4%,3%,-1%,/
Cc1nc2ccc(N)cc2s1,6%,6%,-7%,5%,?
